# High-throughput results from PubChem BioAssay.
# HP1b chromo inh: HTS for Inhibitors of HP1-beta Chromodomain Interactions with Methylated Histone Tails; Chromobox protein homolog 1 (Homo sapiens), P83916; AlphaScreen HP1-beta / biotin-H3K9me3 peptide binding; Potency, µM (top dose mostly 114 µM), for inactives: at the top dose activity change, negative = inhibition, usual class: inhibitors; 0.56% of 390,000 active; AID 540317, 2011; note: potency is the fitted concentration of half-maximal effect; nearly all actives have a fitted effect of over 70% in size
#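 AlphaScreen: HP1-beta (50 nM) preformed 30 min with biotin-H3(1-18)K9me3 peptide (50 nM) in PBS pH 7.4, 0.01% Tween-20. Compound added for 30 min at RT, then streptavidin donor/nickel chelate acceptor beads (10 ug/mL) for 30 min.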
# G9a inh: qHTS Assay for Inhibitors of Histone Lysine Methyltransferase G9a. Histone-lysine N-methyltransferase EHMT2 (Homo sapiens), Q96KQ7. G9a H3K9 monomethylation, AlphaScreen, 2 h. Potency, µM (highest dose often 102 µM), for the others: at the top dose activity, negative = inhibition, most hits filed as inhibitors. 8.8% of 350,000 active. AID 504332, 2011; note: potency is the fitted concentration of half-maximal effect; % is set by controls: 0 for no effect and ±100 for the full control effect; nearly all actives have a fitted effect of over 75% in size
#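 Readings reflect AlphaScreen signal from monomethyl-H3K9 antibody detection. HMT at 20 nM; substrate b-H3K9 500 nM; cofactor SAM 20 uM; 2 h RT reaction; compounds tested as titrations in qHTS with 15 min preincubation.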
# BAZ2B inh: qHTS Assay for Inhibitors of BAZ2B | Bromodomain adjacent to zinc finger domain protein 2B (Homo sapiens), Q9UIF8 | AlphaScreen BAZ2B-H3K14Ac peptide displacement | Potency, µM (series often up to 114 µM), without a hit: top-dose activity change, negative = inhibition, most hits filed as inhibitors | 4.4% of 360,000 active; note: potency is the fitted concentration of half-maximal effect; % is set by controls: 0 for no effect and ±100 for the full control effect; nearly all actives have a fitted effect of over 60% in size
#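 Complex of BAZ2B and biotin-H3K14Ac (50 nM apiece) forms over 30 min at RT, then faces library compounds up to 110 uM for another 30 min; AlphaScreen beads added, 20 min dark incubation, luminescence read.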
# JMJD2A Tudor inh: qHTS Assay for Inhibitors of JMJD2A-Tudor Domain | 4.4% of 390,000 active | Potency, µM (titrated, usually from 114 µM), for inactives: at the top dose activity change, negative = inhibition, most hits filed as inhibitors | Lysine-specific demethylase 4A (Homo sapiens), O75164 | AlphaScreen JMJD2A-Tudor / H3K4me3 peptide binding | AID 504339, 2011; note: potency is the fitted concentration of half-maximal effect; % is set by controls: 0 for no effect and ±100 for the full control effect; nearly all actives have a fitted effect of over 50% in size
# PLK1 PBD block: qHTS for Inhibitors of PLK1-PDB (polo-like kinase 1 - polo-box domain): Primary Screen | Serine/threonine-protein kinase PLK1 (Homo sapiens), P53350 | Plk1 PBD binding of FITC phosphopeptide, fluorescence polarization | Potency, µM, without a hit: max response, negative = inhibition, hits mostly inhibitors | 2.8% of 360,000 active; note: potency is the fitted concentration of half-maximal effect; series mostly up to about 57 µM; % is set by controls: 0 for no effect and ±100 for the full control effect; nearly all actives have a fitted effect of over 65% in size
# PI5P4K alpha inh: qHTS for Inhibitors of phosphatidylinositol 5-phosphate 4-kinase (PI5P4K); Phosphatidylinositol 5-phosphate 4-kinase type-2 alpha (Homo sapiens), P48426; PI5P4Kalpha enzyme, ADP-Glo luminescence, 60 min; stronger effect = lower value; max response, %; 1.2% of 330,000 active; AID 652105, 2013; active = max response of -50% or lower; inconclusive = between -30% and -50%; inactive = -30% or higher; note: value at the top dose of about 77 µM; % is set by controls: 0 for no effect and ±100 for the full control effect
#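 ADP-Glo luminescence end-point read after a 60 min room-temperature kinase reaction of PI5P4Kalpha plus substrate, initiated with ATP at 5 microM final. Buffer: 0.038 M HEPES pH 7.4, EGTA, 0.1% CHAPS, 5% DMSO.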
# Active calls of the source: *; ? = inconclusive; . = no result given; [ ] = dose if it differs, or a comment. This is a sample that favours compounds with a hit; in the whole collection about 12% have one here. Unless noted, calls come from the whole dose curve; as a rule, active = well fitted curve in the direction sought with a large enough effect; inconclusive = small, poorly fitted or top-dose-only effect, or another doubt; inactive = no such curve, though single readings can be large; an effect the other way counts as inactive or inconclusive.
SMILES,HP1b chromo inh,G9a inh,BAZ2B inh,JMJD2A Tudor inh,PLK1 PBD block,PI5P4K alpha inh
CC1(C(=O)Nc2ccc(Cl)c(C(F)(F)F)c2)Cc2c(-c3ccc(C(N)=O)cc3)ccnc2O1 (stereo not drawn),.,.,.,.,5.7%,0.5
COc1ccc(NC(=O)CSc2ccc(F)cc2)cc1S(=O)(=O)N1CCCCC1,37.7%,17.4%,4.8%,-13.5%,-24.1%,8.7
COc1cc(NC(=O)c2cc([N+](=O)[O-])ccc2NC(=O)CNCc2ccccn2)cc(OC)c1,6.3%,0.0%,?,79.4µM*,-4.8%,1.1
O=C(/C=C/c1ccccc1)c1cc(Br)ccc(=O)c1O,?,12.6µM*,44.7µM*,56.2µM*,26.7µM*,-25.1
CN(C)S(=O)(=O)c1ccc(S(=O)(=O)N(CC(=O)Nc2ccccc2)CC2CCCO2)cc1 (stereo not drawn),21.4%,31.6µM*,-5.0%,-5.3%,-4.5%,-5.7
CC(=O)N1c2ccccc2S(=O)(=O)c2c1ccc1ccccc21,21.1%,.,.,-18.8%,-2.6%,6.8
O=c1[nH]c(-c2ccncc2)nc2ccccc12,?,8.91µM*,-8.4%,?,5.32µM*,?
Cc1nc(C)c(C(=O)Nc2nc3c(C)cccc3s2)o1,?,14.1µM*,35.5µM*,35.5µM*,23.8µM*,.
CC1(C)Cc2c(cnn2-c2ccc(F)cc2)C(NC(=O)C2=NNC(=O)CC2)C1 (stereo not drawn),13.3%,13.4%,-1.5%,15.8µM*,2.99µM*,?
CC(=O)c1c(C)[nH]c(C(=O)OCc2ccccc2)c1C,12.0%,16.8%[59 µM],?,-17.4%,-14.2%,-2.0
COC(=O)C(NC(=O)CNS(=O)(=O)c1ccc(Br)cc1)c1ccccc1 (stereo not drawn),5.0%,-1.2%,0.9%,-9.8%[11.4 µM],26.7µM*,-12.6
NS(=O)(=O)c1ccc(Nc2nc(-c3ccc4ccccc4c3)cs2)cc1,-6.8%,35.5µM*,-5.4%,?,-6.7%,.
COc1cccc(C2C(C(=O)c3ccc(C)o3)=C(O)C(=O)N2CCN2CCOCC2)c1OC (stereo not drawn),10.3%,.,-9.4%,?,6.0%,-8.7
CCOC1=C/C(=C/c2c(N)n3oc(C)cc3nc2=O)C=CC1=O,.,-46.0%,2.3%,.,.,.
CCc1cc2c(SCC(=O)N3CC(=O)Nc4ccccc43)ncnc2s1,-13.7%,22.9%[59 µM],-7.1%,-35.7%,26.7µM*,-27.9
Cc1nc2ccc(S(=O)(=O)Nc3cc(-c4nc5cccnc5s4)ccc3C)cc2s1,26.7%,50.1µM*,-24.8%,-7.0%,-13.4%,-3.4
CCS(=O)(=O)N1CCc2cc(C(=O)Nc3ccc(OC)cc3OC)ccc21,10.4%,-10.1%[59 µM],-14.7%,-28.1%,.,.
COc1ccc(C(=O)NCC(=O)OCc2cc(=O)n3nc(C4CCCCC4)sc3n2)cc1,31.7%,1.9%[59 µM],-4.7%,-1.7%,.,.
CC(=O)Nc1ccc2c(c1)OCCO2,40.7%,15.4%,-34.8%,2.1%,-4.9%,2.5
CCCN1C(=O)CN(C2CCCCCC2)C(=O)C1c1ccc(OCC)c(OC)c1 (stereo not drawn),11.7%,7.2%[59 µM],-5.4%,-25.1%,.,.
N#C/C(=C\c1coc2ccccc2c1=O)C(N)=S,?,1.78µM*,?,-31.6%,11.9µM*,?
Cc1ccc(C(=O)N2CCc3cc(CNC(=O)COc4ccccc4)ccc32)cc1,11.5%,-3.0%[59 µM],-18.6%,-28.0%,.,.
Cc1cc(=O)oc2cc(OCC(=O)N3CCOCC3)c(Cl)cc12,35.1%,.,.,-6.0%,1.4%,1.5
Cn1c(SCCCC(=O)c2ccc(F)cc2)nnc1-c1ccncc1,24.1%,6.6%[2.33 µM],15.1%,-16.5%,-2.6%,-6.5
CCC(C)(C)n1nnnc1C(c1ccc2ncccc2c1)N1CCN(c2ccc(O)cc2)CC1 (stereo not drawn),13.0%[57 µM],10µM*,-32.9%,14.1µM*,-14.8%,-13.5
